According to PubChem BioAssay (NCI):
The panel holds about 83,000 compounds, 20% with a hit somewhere; the sample as a whole holds those more often.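 Each cell line was grown in a 96-well plate and treated with one concentration of compound for 48 hours. Values below 10 were considered active.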 Activity calls are given as the source filed them.

Key:
Test in all cases: NCI-60 one-dose screen, 48 h (100 = growth as untreated, 0 = no growth, -100 = all killed)
Settings in all cases: 10 µM unless noted
DU-145 prostate = system: DU-145 prostate
K-562 leukemia = system: K-562 leukemia
MALME-3M melanoma = system: MALME-3M melanoma
RXF 393 renal = system: RXF 393 renal
SF-268 CNS = system: SF-268 CNS
SF-295 CNS = system: SF-295 CNS
SF-539 CNS = system: SF-539 CNS
UACC-257 melanoma = system: UACC-257 melanoma
M14 melanoma = system: M14 melanoma
MDA-MB-231 breast = system: MDA-MB-231 breast

Measured: growth

OC1Cc2ccccc2C1
inactive: DU-145 prostate 103% | K-562 leukemia 48.3% | MALME-3M melanoma 95.2% | RXF 393 renal 101% | SF-268 CNS 102% | SF-295 CNS 95.2% | SF-539 CNS 97.1% | UACC-257 melanoma 90.9% | M14 melanoma 94.9%

O=c1cc(C(F)(F)F)[nH]c(=S)[nH]1
inactive: DU-145 prostate 109% | K-562 leukemia 111% | MALME-3M melanoma 96.6% | RXF 393 renal 104% | SF-268 CNS 121% | SF-295 CNS 98.3% | SF-539 CNS 96.5% | UACC-257 melanoma 99.2% | M14 melanoma 108%

C=CC1=NC(C)(C)CC(C)O1 (configuration not stated)
inactive: DU-145 prostate 113% | K-562 leukemia 107% | MALME-3M melanoma 107% | MDA-MB-231 breast 110% | SF-268 CNS 109% | SF-539 CNS 97.8% | UACC-257 melanoma 95.4% | M14 melanoma 112%

CC(C)C(C)(C)C(=O)C(C)(C)C(C)(C)C
inactive: DU-145 prostate 107% | K-562 leukemia 96.8% | MALME-3M melanoma 92.6% | RXF 393 renal 104% | SF-268 CNS 102% | SF-295 CNS 95.8% | SF-539 CNS 98.8% | UACC-257 melanoma 92.6% | M14 melanoma 114%

C=C(c1ccc(N(C)C)cc1)c1ccc(N(C)C)cc1
inactive: DU-145 prostate 20.3% | MALME-3M melanoma 20.6% | SF-268 CNS 31.2% | SF-295 CNS 21% | UACC-257 melanoma 52.3%
active: K-562 leukemia 5.61% | RXF 393 renal -11% | SF-539 CNS -44.9% | M14 melanoma -47.2%

C/C(=N\N=C(/C)c1cccc([N+](=O)[O-])c1)c1cccc([N+](=O)[O-])c1
inactive: DU-145 prostate 95.3% | K-562 leukemia 98.3% | MALME-3M melanoma 85% | RXF 393 renal 93.9% | SF-268 CNS 80.2% | SF-295 CNS 95.8% | SF-539 CNS 93.4% | UACC-257 melanoma 87.6%
active: M14 melanoma -36.5%

CN(C)c1ccc(/C=C/C(=O)c2ccc(NC(N)=O)cc2)cc1
inactive: DU-145 prostate 98.8% | K-562 leukemia 64.6% | MALME-3M melanoma 82.3% | RXF 393 renal 107% | SF-268 CNS 99% | SF-295 CNS 98.8% | SF-539 CNS 81.1% | UACC-257 melanoma 89.9% | M14 melanoma 86.8%

COc1ccc(/C=C\C(=O)/C=C/c2ccc(OC)cc2)cc1
inactive: DU-145 prostate 96.4% | MALME-3M melanoma 95.1% | RXF 393 renal 100% | SF-268 CNS 105% | SF-295 CNS 101% | SF-539 CNS 62.8% | UACC-257 melanoma 106% | M14 melanoma 40.2%
active: K-562 leukemia 9.76%

O=C(OCc1ccccc1)n1nnc2ccccc21
inactive: DU-145 prostate 112% | K-562 leukemia 107% | MDA-MB-231 breast 96.6% | RXF 393 renal 113% | SF-268 CNS 104% | SF-295 CNS 99.2% | SF-539 CNS 105% | UACC-257 melanoma 97.2% | M14 melanoma 98.7%

Ic1cccs1
inactive: DU-145 prostate 107% | K-562 leukemia 102% | MALME-3M melanoma 94.6% | RXF 393 renal 119% | SF-268 CNS 99.3% | SF-295 CNS 95.9% | SF-539 CNS 101% | UACC-257 melanoma 99.5% | M14 melanoma 104%

COc1ccc(NNS(=O)(=O)O)cc1
inactive: DU-145 prostate 111% | K-562 leukemia 99.5% | MALME-3M melanoma 104% | RXF 393 renal 95.1% | SF-268 CNS 106% | SF-295 CNS 92.5% | SF-539 CNS 95.1% | M14 melanoma 92.5%

O=C(O)c1ccc([N+](=O)[O-])cc1S(=O)(=O)O
inactive: DU-145 prostate 104% | K-562 leukemia 107% | MALME-3M melanoma 108% | RXF 393 renal 114% | SF-268 CNS 98% | SF-295 CNS 102% | SF-539 CNS 107% | UACC-257 melanoma 100% | M14 melanoma 108%

COC1OC(C(O)C(O)CO)C(O)C(O)C1O (configuration not stated)
inactive: DU-145 prostate 118% | K-562 leukemia 104% | MALME-3M melanoma 101% | RXF 393 renal 98% | SF-268 CNS 103% | SF-295 CNS 100% | SF-539 CNS 97.5% | UACC-257 melanoma 95.6% | M14 melanoma 97.4%

CC(CC(CCC(=O)O)(c1ccccc1)c1ccccc1)N(C)C (configuration not stated)
inactive: DU-145 prostate 115% | K-562 leukemia 103% | MALME-3M melanoma 109% | RXF 393 renal 105% | SF-268 CNS 102% | SF-295 CNS 93% | SF-539 CNS 95.1% | UACC-257 melanoma 88.9% | M14 melanoma 95%

C=C1C(=O)C2CCN1CC2
inactive: DU-145 prostate 103% | K-562 leukemia 57.3% | MDA-MB-231 breast 125% | RXF 393 renal 89.6% | SF-268 CNS 102% | SF-295 CNS 96.1% | SF-539 CNS 102% | UACC-257 melanoma 108% | M14 melanoma 92.3%

CCOC(C=O)OCC
inactive: DU-145 prostate 104% | K-562 leukemia 106% | MALME-3M melanoma 92.6% | RXF 393 renal 121% | SF-268 CNS 98.3% | SF-295 CNS 99% | SF-539 CNS 97.8% | UACC-257 melanoma 96.6% | M14 melanoma 106%
